Several values for one entry are separate records, joined by “and”; a condition that tells them apart may be missing. Equal entries are not always repeated. A structure can be active in one record and inactive in another. Activity calls are given as the source filed them. How the source made its calls: active means hit-call score of the fitted dose curve at least 0.9, where 1 is the maximum; inactive means score below 0.9.
Columns and labels:
[1] = APR_HepG2_P-H2AX_24hr: Apredica 24-hour HepG2 Assay for H2AX Phosphorylation (AID 2282920); settings: high-content imaging, actives raise or lower the signal
In short: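 High-content imaging of phospho-histone H2A.x immunofluorescence, nuclei counterstained with Hoechst 33342, in fixed HepG2 cells. Compounds ran 0.39–200 uM in duplicate for 24 h, final DMSO 0.5%. Signal change fitted both directions against DMSO.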

[2] = APR_HepG2_StressKinase_72hr: Apredica 72-hour HepG2 Assay for Stress Kinase (AID 2282921); settings: HepG2 stress kinase (phospho-c-Jun) imaging, actives raise or lower the signal
In short: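 Fluorescence intensity of Cy3-tagged anti-phospho-c-Jun antibody, quantified per cell from Hoechst-defined nuclei across six images per well, served as the read-out following 72 h exposure (0.39–200 uM, 0.5% v/v DMSO).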

[3] = APR_HepG2_StressKinase_24hr: Apredica 24-hour HepG2 Assay for Stress Kinase (AID 2282922); settings: HepG2 stress kinase (phospho-c-Jun) imaging, actives raise or lower the signal
In short: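 HepG2 cells exposed 24 h to 0.39–200 uM compound in duplicate (0.5% v/v DMSO final). Cells fixed in 3.7% formaldehyde, permeabilized and immunostained for phospho-c-Jun; read by high-content fluorescence imaging, fitted bidirectionally against DMSO.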

[4] = APR_HepG2_MitoMass_72hr: Apredica 72-hour HepG2 Assay for Mitochondrial Mass (AID 2282924); settings: high-content imaging, actives raise or lower the signal;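 further: MitoTracker Red CMXRos stain intensity per cell imaged as mitochondrial mass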
In short: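 HepG2 cells dosed 72 hr at 0.39–200 uM (0.5% DMSO), in duplicate. MitoTracker Red CMXRos 250 nM loaded 30 min before formaldehyde fixation; high-content fluorescence imaging, bidirectional fit versus DMSO.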

[5] = APR_HepG2_NuclearSize_72hr: Apredica 72-hour HepG2 Assay for Nuclear Size (AID 2282925); settings: high-content imaging, actives raise or lower the signal
In short: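 HepG2 cells dosed 72 h at 0.39–200 uM (10 concentrations, duplicate) in 0.5% v/v DMSO final. Fixed, Hoechst 33342-stained nuclei imaged; nuclear diameter measured by automated image analysis. Bidirectional fit versus DMSO.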

[6] = ATG_CRE_CIS: Attagene CIS-FACTORIAL HepG2 Assay for human cAMP Responsive Element (CRE) binding protein 3 (AID 2282926); settings: HepG2 CRE cis-reporter, Attagene multiplexed mRNA; actives raise or lower the signal
In short: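 Multiplexed transcription-unit reporters transfected into HepG2; 24 h dosing; RT-PCR/capillary electrophoresis fluorescence read-out; bidirectional fit vs DMSO.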

[7] = target: CCAAT/enhancer-binding protein beta (Homo sapiens) (UniProt P17676); test: ATG_C_EBP_CIS: Attagene CIS-FACTORIAL HepG2 Assay for human CCAAT/Enhancer Binding Protein (C/EBP) beta (AID 2282927); settings: HepG2 Attagene cis-factorial transcription factor reporter; actives raise or lower the signal
In short: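 HepG2, transient MRTU transfection, 24 h treatment. RT-PCR plus CE fluorescence; DMSO negative control, bidirectional fit.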

[8] = ATG_CMV_CIS: Attagene CIS-FACTORIAL HepG2 Assay for human CMV (Internal Marker) (AID 2282928); settings: HepG2 CMV promoter reporter, transcription factor profiling; actives raise or lower the signal;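 further: endpoint acts as a background internal control marker rather than a target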
In short: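 After transient transfection of HepG2 with reporter transcription units driven by cis-regulatory promoters, cells receive test chemical for 24 h. Labeled reporter amplicons, digested with HpaI, are sized and quantified by capillary electrophoresis against DMSO.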

[9] = ATG_DR4_LXR_CIS: Attagene CIS-FACTORIAL HepG2 Assay for human Liver X Receptor (LXR), DR4 submotif (AID 2282929); settings: HepG2 Attagene DR4 cis-reporter, mRNA transcription; actives raise or lower the signal
In short: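 Transiently transfected HepG2 liver cells; cis-regulated reporters; 24 h dosing. RT-PCR plus CE read-out of reporter mRNA. DMSO baseline, bidirectional curve fitting.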

[10] = target: Aryl hydrocarbon receptor (Homo sapiens) (UniProt P35869); test: ATG_Ahr_CIS: Attagene CIS-FACTORIAL HepG2 Assay for human Aryl Hydrocarbon Receptor (Ahr) (AID 2282930); settings: HepG2 AhR cis-factorial reporter transcription; actives raise or lower the signal
In short: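 Endogenous factor activity is tracked through cis-promoter reporter units transfected into HepG2 cells. Transcript levels at 24 h are read by fluorescent RT-PCR and capillary electrophoresis, with activity in either direction scored relative to DMSO.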

[11] = ATG_AP_1_CIS: Attagene CIS-FACTORIAL HepG2 Assay for human Activator Protein 1 (AP-1) (AID 2282931); settings: HepG2 Attagene cis-factorial AP-1 reporter mRNA; actives raise or lower the signal
In short: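 We transfected HepG2 cells transiently with a set of cis-regulated reporter transcription units, dosed them for 24 h, and quantified reporter mRNA via RT-PCR and capillary electrophoresis, scoring gain or loss of signal relative to DMSO.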

[12] = ATG_AP_2_CIS: Attagene CIS-FACTORIAL HepG2 Assay for human Activator Protein 2 (AP-2) (AID 2282932); settings: HepG2 AP-2 cis-reporter, Attagene transcription factor profiling; actives raise or lower the signal
In short: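 Multiplexed mRNA reporter assay in HepG2: cis-regulated units report endogenous factor activity after 24 h treatment. Fluorescence from capillary electrophoresis of RT-PCR products gives the signal, with DMSO as baseline.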

[13] = ATG_BRE_CIS: Attagene CIS-FACTORIAL HepG2 Assay for human Bone Morphogenetic Protein (BMP) Response Element (BRE) (AID 2282933); settings: HepG2 BMP response element reporter, Attagene transcription factor profiling; actives raise or lower the signal
In short: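 Multiplexed cis-reporter assay, HepG2, 24 h exposure. mRNA from reporter units quantified via RT-PCR/CE; DMSO baseline; bidirectional curve fit.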

[14] = target: Retinoic acid receptor alpha (Homo sapiens) (UniProt P10276); test: ATG_DR5_RAR_CIS: Attagene CIS-FACTORIAL HepG2 Assay for human Retinoic Acid Receptor Alpha (RARE), DR5 submotif (AID 2282934); settings: HepG2 Attagene cis-factorial RARE DR5 reporter, mRNA; actives raise or lower the signal;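 on AC50: reporter responds to endogenous RAR alpha beta and gamma in HepG2 not RARA alone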
In short: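 After 24 h of chemical exposure, transiently transfected HepG2 cells were lysed for total RNA; the DR5-regulated reporter transcript was quantified via RT-PCR and capillary electrophoresis, with activity fitted bidirectionally against DMSO.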

[15] = target: Transcription factor E2F1 (Homo sapiens) (UniProt Q01094); test: ATG_E2F_CIS: Attagene CIS-FACTORIAL HepG2 Assay for human E2F Transcription Factor 1 (AID 2282935); settings: HepG2 Attagene cis-reporter, E2F reporter RNA transcripts; actives raise or lower the signal
In short: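 Measures reporter transcript levels via RT-PCR with capillary electrophoresis detection in HepG2 cells harboring cis-regulated reporter units; 24 h post-dose; bidirectional curve fitting with DMSO as baseline.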

[16] = ATG_E_Box_CIS: Attagene CIS-FACTORIAL HepG2 Assay for human Enhancer Box (E-box) (AID 2282936); settings: HepG2 E-box cis-reporter transcription, actives raise or lower the signal
In short: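 First, HepG2 cells receive multiple cis-regulated reporter constructs by transient transfection. Next, chemicals are applied for 24 h. Finally, reporter mRNA is quantified via RT-PCR and capillary electrophoresis, with DMSO as baseline.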

[17] = ATG_M_61_CIS: Attagene CIS-FACTORIAL HepG2 Assay for M61 Transcription Factor (Internal Marker) (AID 2282937); settings: HepG2 Attagene CIS-FACTORIAL M61 internal marker reporter; actives raise or lower the signal
In short: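 Multiplexed reporter mRNA assay, HepG2 human hepatoma cells, 24 h treatment. Signal: FAM-labelled, HpaI-digested RT-PCR fragments by CE. Fit: bidirectional, baseline DMSO.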

[18] = ATG_EGR_CIS: Attagene CIS-FACTORIAL HepG2 Assay for human Early Growth Response 1 (EGR1) (AID 2282938); settings: HepG2 Attagene CIS-FACTORIAL EGR reporter mRNA; actives raise or lower the signal
In short: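 Multiplexed cis-reporter system in human hepatoma HepG2 cells, transiently transfected. Cells are dosed for 24 h; reporter transcripts are amplified, fluorescently tagged and sized by capillary electrophoresis, with DMSO as negative control.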

[19] = ATG_M_19_CIS: Attagene CIS-FACTORIAL HepG2 Assay for M19 Transcription Factor (Internal Marker) (AID 2282939); settings: HepG2 Attagene CIS-FACTORIAL M19 internal marker reporter; actives raise or lower the signal
In short: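 Signals come from fluorescence of labelled reporter-specific PCR fragments resolved by capillary electrophoresis, following 24 h treatment of HepG2 cells transfected with cis-promoter reporter units; activity was fitted in both directions relative to DMSO.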

[20] = APR_HepG2_p53Act_72hr: Apredica 72-hour HepG2 Assay for p53 Activation (AID 2282923); settings: high-content imaging, actives raise or lower the signal;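 further: average cellular p53 protein immunofluorescence intensity in HepG2 cells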
In short: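 HepG2 monolayers receive test compounds in duplicate at ten concentrations (0.39 through 200 uM) for 72 hr. They are then formaldehyde-fixed, antibody-labelled for p53, Hoechst-stained and imaged, with activity fitted bidirectionally versus DMSO.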

Measured: AC50

Sequence of Retinoic acid receptor alpha (Homo sapiens) (P10276 whole entry, looked up): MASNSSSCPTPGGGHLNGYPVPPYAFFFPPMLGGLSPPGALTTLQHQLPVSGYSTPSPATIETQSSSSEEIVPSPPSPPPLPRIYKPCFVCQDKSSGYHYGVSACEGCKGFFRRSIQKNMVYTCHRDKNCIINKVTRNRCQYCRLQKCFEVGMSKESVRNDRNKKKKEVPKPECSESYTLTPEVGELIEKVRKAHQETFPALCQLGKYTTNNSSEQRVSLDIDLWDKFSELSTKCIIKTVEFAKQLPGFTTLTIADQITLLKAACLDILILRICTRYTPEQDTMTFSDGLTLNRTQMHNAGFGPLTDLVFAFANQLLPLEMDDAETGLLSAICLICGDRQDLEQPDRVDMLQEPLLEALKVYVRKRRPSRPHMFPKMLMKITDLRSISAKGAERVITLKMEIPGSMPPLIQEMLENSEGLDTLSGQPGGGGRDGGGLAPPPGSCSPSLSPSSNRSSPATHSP
Sequence of Transcription factor E2F1 (Homo sapiens) (Q01094 whole entry, looked up): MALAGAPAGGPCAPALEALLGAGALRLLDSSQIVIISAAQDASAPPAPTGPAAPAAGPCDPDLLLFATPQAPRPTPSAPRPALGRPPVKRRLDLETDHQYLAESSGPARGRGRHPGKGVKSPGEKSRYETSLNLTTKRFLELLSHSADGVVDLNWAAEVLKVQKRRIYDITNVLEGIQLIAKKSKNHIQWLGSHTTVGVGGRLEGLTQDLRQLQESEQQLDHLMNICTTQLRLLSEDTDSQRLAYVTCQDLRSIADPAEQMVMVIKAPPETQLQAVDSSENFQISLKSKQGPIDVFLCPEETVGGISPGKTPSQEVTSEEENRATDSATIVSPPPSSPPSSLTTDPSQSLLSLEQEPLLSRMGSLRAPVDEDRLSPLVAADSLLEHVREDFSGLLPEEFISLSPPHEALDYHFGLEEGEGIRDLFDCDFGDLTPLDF
Sequence of CCAAT/enhancer-binding protein beta (Homo sapiens) (P17676 whole entry, looked up): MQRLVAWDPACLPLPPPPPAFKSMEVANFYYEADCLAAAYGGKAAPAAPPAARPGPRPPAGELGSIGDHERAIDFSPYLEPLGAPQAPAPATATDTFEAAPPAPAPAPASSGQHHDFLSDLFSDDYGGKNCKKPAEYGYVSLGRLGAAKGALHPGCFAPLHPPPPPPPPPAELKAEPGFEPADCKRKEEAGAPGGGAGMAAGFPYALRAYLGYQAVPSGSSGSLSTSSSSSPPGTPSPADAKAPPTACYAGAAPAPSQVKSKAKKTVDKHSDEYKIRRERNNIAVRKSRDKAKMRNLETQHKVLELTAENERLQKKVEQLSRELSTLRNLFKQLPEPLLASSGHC
Sequence of Aryl hydrocarbon receptor (Homo sapiens) (P35869 whole entry, looked up): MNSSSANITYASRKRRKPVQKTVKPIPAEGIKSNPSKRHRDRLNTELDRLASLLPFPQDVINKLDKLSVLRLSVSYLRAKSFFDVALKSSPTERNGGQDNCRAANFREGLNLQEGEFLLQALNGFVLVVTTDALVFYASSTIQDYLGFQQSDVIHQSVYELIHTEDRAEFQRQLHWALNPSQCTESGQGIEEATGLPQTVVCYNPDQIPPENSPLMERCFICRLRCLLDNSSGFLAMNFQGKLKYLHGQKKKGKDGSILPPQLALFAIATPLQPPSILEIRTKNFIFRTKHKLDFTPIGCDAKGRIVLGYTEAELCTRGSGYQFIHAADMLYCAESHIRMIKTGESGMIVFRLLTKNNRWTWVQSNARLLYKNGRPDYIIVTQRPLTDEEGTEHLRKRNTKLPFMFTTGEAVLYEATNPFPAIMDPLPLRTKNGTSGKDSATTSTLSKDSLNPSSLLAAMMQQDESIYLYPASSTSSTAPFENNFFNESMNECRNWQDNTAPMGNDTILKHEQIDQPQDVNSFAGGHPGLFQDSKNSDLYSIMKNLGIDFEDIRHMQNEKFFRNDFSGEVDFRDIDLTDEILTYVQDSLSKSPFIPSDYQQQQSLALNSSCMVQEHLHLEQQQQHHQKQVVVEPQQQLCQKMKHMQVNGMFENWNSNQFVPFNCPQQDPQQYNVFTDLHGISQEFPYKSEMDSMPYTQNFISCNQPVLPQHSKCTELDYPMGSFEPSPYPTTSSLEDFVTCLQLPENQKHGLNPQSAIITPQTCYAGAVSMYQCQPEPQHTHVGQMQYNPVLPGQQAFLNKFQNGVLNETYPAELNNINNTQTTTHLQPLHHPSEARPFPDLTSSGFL

O=C(N[C@H]1CN2CCC1CC2)c1ccc2c(c1)OCCO2
active: [16] 72.7 µM
inactive: [1] | [2] | [3] | [4] | [5] | [6] | [7] | [8] | [9] | [10] | [11] | [12] | [13] | [14] | [15] | [17] | [18] | [19]

O=c1oc2ccccc2c(O)c1C(CC(O)c1ccc(-c2ccc(Br)cc2)cc1)c1ccccc1 (stereo not drawn)
inactive: [6] | [7] | [10] | [13] | [15] | [17]
active: [6] 39 µM | [9] 37.6 µM and 30.8 µM | [11] 7.97 µM and 57.9 µM | [15] 40.6 µM | [18] 41.1 µM and 17.8 µM

O=NN1CCOCC1
inactive: [6] | [7] | [8] | [9] | [10] | [11] | [12] | [13] | [14] | [15] | [16] | [17] | [18] | [19]

Oc1c(Cl)cc(Cl)cc1Cl
inactive: [1] | [2] | [3] | [20] | [4] | [7] | [8] | [9] | [12] | [15] | [16] | [17] | [19]
active: [10] 62.3 µM

FC(F)OCC(F)(F)C(F)(F)F
inactive: [6] | [7] | [8] | [9] | [10] | [11] | [12] | [13] | [14] | [15] | [16] | [17] | [18] | [19]

Cc1cccc(OP(=O)(Oc2cccc(C)c2)Oc2cccc(C)c2)c1
inactive: [6] | [7] | [8] | [9] | [10] | [11] | [12] | [13] | [14] | [15] | [16] | [17] | [18]

N#Cc1cccnc1
inactive: [1] | [2] | [3] | [4] | [5] | [7] | [8] | [9] | [10] | [11] | [12] | [13] | [15] | [16] | [17] | [18]

N#Cc1ccccc1N
active: [10] 33.2 µM
inactive: [6] | [7] | [8] | [9] | [11] | [12] | [13] | [14] | [15] | [16] | [17] | [18] | [19]

CCCCN(CCCCO)N=O
inactive: [6] | [7] | [8] | [9] | [10] | [11] | [12] | [13] | [14] | [15] | [16] | [17] | [18] | [19]

CCOP(=S)(OCC)OP(=S)(OCC)OCC
inactive: [6] | [7] | [8] | [10] | [11] | [12] | [13] | [14] | [15] | [16] | [17] | [18] | [19]
active: [9] 29.5 µM

CS(=O)(=O)c1ccc(C(=O)C2C(=O)CCCC2=O)c(Cl)c1COCC(F)(F)F
inactive: [6] | [7] | [8] | [9] | [10] | [11] | [12] | [13] | [14] | [15] | [16] | [17] | [18]

O=[N+]([O-])c1c2ccccc2cc2ccccc12
inactive: [6] | [7] | [8] | [9] | [10] | [11] | [12] | [13] | [14] | [15] | [16] | [17] | [18]

Clc1cccc(Cl)c1
inactive: [1] | [2] | [3] | [4] | [5] | [6] | [7] | [8] | [9] | [10] | [11] | [13] | [14] | [15] | [16] | [17] | [18] | [19]

CC(c1ccccc1)(c1ccc(O)cc1)c1ccc(O)cc1
active: [9] 11.1 µM | [11] 7.98 µM | [16] 16.9 µM | [18] 12.3 µM
inactive: [6] | [7] | [8] | [10] | [12] | [13] | [14] | [15] | [17]

CC(C)C(C)(N)C#N (stereo not drawn)
active: [14] 46.9 µM
inactive: [6] | [7] | [8] | [9] | [10] | [11] | [12] | [13] | [15] | [16] | [17] | [18] | [19]

Cc1ccccc1OP(=O)(Oc1ccccc1C)Oc1ccccc1C
inactive: [6] | [7] | [8] | [10] | [12] | [13] | [14] | [16] | [17] | [18] | [19]
active: [9] 13.9 µM | [11] 17.5 µM | [15] 69.7 µM

Reference: PubChem BioAssay (EPA / NIEHS)
